# Results filed as inconclusive are left out. Where a call stands in place of a potency, no number is given. Calls of active or inactive are those of the source. The call rests on the fitted dose curve; in most records, active means well fitted inhibition curve with a large enough effect; inconclusive means small, poorly fitted or top-dose-only effect; inactive means flat fitted curve, though single readings scatter.
# Biological target: Dual specificity protein kinase CLK4 (Homo sapiens) (UniProt Q9HAZ1)
# Experiment: qHTS Assay for Inhibitors of CDC-like Kinase 4 (ADP-Glo Assay) (AID 1771); further: nearly all actives have a fitted effect of over 70% in size
# Settings: recombinant CLK4, ADP-Glo luminescence; series mostly up to 80 µM
# Description: NIH Molecular Libraries Probe Production Centers Network [MLPCN] NIH Chemical Genomics Center [NCGC] MLPCN Grant: 1R03MH084827-01 Assay Submitter (PI): Tom Misteli NCGC Assay Overview: Clk4 (Invitrogen, cat# PV3839) was assayed using ATP and the RS repeat peptide (AnaSpec cat # 61722) as substrates. In the assay, the ADP levels were detected using Promega ADP-Glo technology wherein the remaining ATP from the kinase reaction is first depleted with an ATPase reagent followed by a reagent that contains and enzyme which converts the ADP produced to ATP as well as Ultra-Glo luciferase and D-luciferin which generates a bioluminescence signal from the ATP. The positive control for the assay was TG003 (Sigma-Aldrich, cat# 300801-52-9) which has been described as an inhibitor of Clk 4[1].
# NCGC Assay Protocol Summary: Two uL/well of substrate-buffer solution (100 uM RS peptide, 1 uM ATP, 1x ADP-Glo Buffer A, 2 mM MgCl2, 0.5 mM EGTA, 2.5 mM DTT, 0.01% Triton X-100, final concentrations) was dispensed into 1536-well plates (Greiner, solid white, medium binding assay plates) with the Aurora Discovery BioRAPTR Flying Reagent Dispenser (FRD; Beckton-Dickenson). Twenty-three nanoliter of compound and control solutions were transferred to the assay plate using a Kalypsys pin-tool followed by 0.5 uL/well Clk4-buffer solution (25 nM Clk4, 1x ADP-Glo Buffer A, 2 mM MgCl2, 0.5 mM EGTA, 2.5 mM DTT, 0.01% Triton X-100 final concentration) dispensing for a total kinase reaction volume of 2.5 uL/ well. After 1 hr of room-temperature incubation, 2.5 uL ADP-Glo reagent was added and incubated at room temperature for 45 min to stop the kinetic reaction and degrade residual ATP. The ADP product was then converted to ATP by adding 5 uL per well of ADP-Glo Reagent II to yield a total assay volume of 10 uL/ well. Luminescence was detected after 30 min room temperature incubation with the Perkin Elmer Viewlux.
# Potency means the concentration at half of the fitted maximal effect.
# Sequence of Dual specificity protein kinase CLK4 (Homo sapiens) (Q9HAZ1 whole entry, looked up): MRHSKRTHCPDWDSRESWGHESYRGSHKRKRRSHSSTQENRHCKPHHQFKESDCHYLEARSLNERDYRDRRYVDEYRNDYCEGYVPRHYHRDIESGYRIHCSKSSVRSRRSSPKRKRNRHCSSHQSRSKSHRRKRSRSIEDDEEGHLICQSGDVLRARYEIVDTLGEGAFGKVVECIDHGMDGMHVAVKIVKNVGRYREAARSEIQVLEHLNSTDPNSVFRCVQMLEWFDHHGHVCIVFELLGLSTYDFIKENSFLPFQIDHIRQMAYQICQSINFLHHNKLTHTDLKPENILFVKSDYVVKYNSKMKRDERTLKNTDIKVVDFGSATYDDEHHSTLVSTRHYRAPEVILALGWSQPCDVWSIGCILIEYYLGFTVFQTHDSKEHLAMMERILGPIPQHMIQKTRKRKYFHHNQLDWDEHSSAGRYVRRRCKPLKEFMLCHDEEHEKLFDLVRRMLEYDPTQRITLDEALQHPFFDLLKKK
row,SMILES,Potency
1,Clc1ccccc1-c1nccc(NCc2ccccc2)n1,inactive
2,CN(C)c1ncc2nc(-c3ccccc3)c(=O)n(CCC#N)c2n1,inactive
3,CNc1ccnc(-c2cccc(NS(C)(=O)=O)c2)n1,inactive
4,COc1ccccc1-c1cc(NCc2cccs2)ncn1,14.1 µM (active)
5,COc1ccc(CNc2ccnc(-c3ccoc3)n2)c(OC)c1,inactive
6,O=c1c(-c2ccc(Cl)cc2)nc2cnc(N3CCNCC3)nc2n1CCc1ccccc1,inactive
7,FC(F)(F)c1ccccc1-c1nc(NC2CC2)c2ccccc2n1,14.1 µM (active)
8,CN(C)C(=O)c1ccc(-c2cncnc2NCc2ccccc2)cc1,inactive
9,COc1ccc(-n2c(=O)c(-c3cc(F)cc(F)c3)nc3cncnc32)cc1,inactive
10,COc1ccc2[nH]cc(CCNc3nc(-c4ccc(N(C)C)cc4)nc4ccccc34)c2c1,28.2 µM (active)
11,COc1ccc(-c2nc3cnc(N(C)C)nc3n(Cc3ccc(F)cc3)c2=O)cc1,inactive
12,CN1CCN(c2ncc3nc(-c4ccccc4)c(=O)n(C4CC4)c3n2)CC1,inactive
13,Cc1cnc(CNc2ccnc(-c3ccoc3)n2)cn1,inactive
14,c1ccc(CNc2ncnc3ccc(-c4ccc5c(c4)OCO5)cc23)cc1,0.178 µM (active)
15,CN(C)c1ncc2nc(-c3ccc(Cl)cc3)c(=O)n(CCC#N)c2n1,inactive
16,CN(C)c1ccc(-c2nc(-n3ccnc3)c3ccccc3n2)cc1,11.2 µM (active)
17,Cc1nc2cncnc2n(Cc2ccccc2Cl)c1=O,inactive
18,COc1ccc(-c2nc3cnc(OCc4ccccc4)nc3n(CCC#N)c2=O)cc1,inactive
19,COCCn1c(=O)c(-c2ccccc2)nc2cncnc21,inactive
20,CN1CCN(c2ncncc2-c2ccc(N(C)C)cc2)CC1,inactive

row,SMILES,Potency
1,CNc1nc(-c2ccc(C(=O)N(C)C)cc2)nc2ccccc12,28.2 µM (active)
2,N#Cc1cccc(-c2cncnc2NCc2ccccc2)c1,inactive
3,COc1ccccc1CNc1ccnc(-c2ccc(C(=O)N(C)C)cc2)n1,inactive
4,COc1cccc(-c2nccc(NCc3ccccc3)n2)c1,15.8 µM (active)
5,CCNc1ncc2nc(-c3cc(F)cc(F)c3)c(=O)n(CCOC)c2n1,inactive
6,CN(C)c1ncc2nc(-c3ccc(F)cc3)c(=O)n(-c3ccccc3)c2n1,inactive
7,CC(=O)NCCNc1ncnc2ccc(-c3ccccc3C(F)(F)F)cc12,31.6 µM (active)
8,c1cncc(-c2ccc3ncnc(NCCN4CCOCC4)c3c2)c1,17.8 µM (active)
9,COc1ccc2[nH]cc(CCNc3nc(-c4cccc(C#N)c4)nc4ccccc34)c2c1,28.2 µM (active)
10,COc1ccccc1-c1nc(N2CCOCC2)c2ccccc2n1,20 µM (active)
11,COc1ccc(-c2nc3cnc(N4CCOCC4)nc3n(Cc3cccc(OC)c3)c2=O)cc1,inactive
12,CCNc1ncc2nc(-c3cccc(C#N)c3)c(=O)n(Cc3cccc(OC)c3)c2n1,inactive
13,COCCn1c(=O)c(CCc2ccccc2)nc2cnc(Nc3ccccc3)nc21,inactive
14,COc1ccccc1-c1ccc2ncnc(NCc3ccccc3)c2c1,6.31 µM (active)
15,COc1ccccc1-c1cc(-n2ccnc2)ncn1,6.31 µM (active)
16,Cc1ccccc1-c1ccc2ncnc(NCc3cccs3)c2c1,3.55 µM (active)
17,Clc1ccccc1-c1cncnc1NCCN1CCOCC1,inactive
18,COc1cccc(-c2ccc3ncnc(NCCc4c[nH]c5ccc(OC)cc45)c3c2)c1,3.98 µM (active)
19,COc1ccccc1CNc1ncnc2ccc(-c3ccccc3C#N)cc12,7.94 µM (active)
20,COCCn1c(=O)c(-c2ccc(OC)cc2)nc2cnc(OCc3ccccc3)nc21,inactive

# Source: PubChem BioAssay (NCATS)
